From PubChem BioAssay (NCI)
About 83,000 compounds went through this panel and 20% of them were active in at least one assay; those are over-represented in the sample as a whole.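 How to read the values: 0–100, growth inhibition (40 = 60% inhibited); 0, no net growth; -100 to 0, cell death (-40 = 40% of starting cells died; -100 = all dead).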 Unmarked numbers belong to inactive results. Activity calls are given as the source filed them. How the source made its calls: active means growth percent below 10; inactive means the rest.

What follows are compounds tested on HCT-116 colon (assay: NCI-60 one-dose screen, 48 h (100 = growth as untreated, 0 = no growth, -100 = all killed)). Settings: 10 µM unless noted.
Work on `CC(C)(C)c1nn(-c2ccccc2)c2c1CC1(CN2Cc2ccc3c(c2)OCO3)C(=O)c2ccccc2C1=O` yielded a growth of 88.9%. With `COc1ccc(-c2cc(-c3ccc(N(C)C)cc3)nc(NC(=O)c3ccncc3)n2)cc1` the growth was 94%. In the case of `Nc1nc(-c2ccc(F)cc2)cc(-c2cnn(-c3ccccc3)n2)n1`, the growth is reported as 106%. In the case of `CC(=O)CC(C)(C)c1ccc(Cl)cc1`, the growth is reported as 97.5%. Compound `Nc1c(C(=O)Nc2ccccc2Cl)sc2nc3c(cc12)CCCCCC3` has a growth of 19.2%. `O=C(Nc1ccc(Nc2cc(Nc3ccccc3)ncn2)cc1)Nc1cc(C(F)(F)F)ccc1F` was tested, and the growth was 63.7%. Compound `CCOC(=O)C(Cc1cc(I)c(O)c(I)c1)NC(=O)c1ccccc1` (centres undefined) has a growth of 96.2%. In the case of `CC[C@H](Nc1cc(C)nc(N)n1)c1nc2cccc(NCc3ccc(C(=O)NO)cc3)c2c(=O)n1-c1ccccc1`, the growth is reported as -18.7% (active). In the case of `C=C1CCC2C3(C)COC(c4cccc(Cl)c4)OC3CCC2(C)C1/C=C/C1=CCOC1=O` (centres undefined), the growth is reported as 28.9%. With `CCN(CC)CC(O)CNc1c2ccc([N+](=O)[O-])cc2nc2cc(OC)c(OC)cc12` (centres undefined) the growth was -23.5% (active). `COc1cc(-c2c3sc(=O)[nH]c3nc3c2c(=O)[nH]n3C(C)C)cc2c1OCO2` was tested, and the growth was 106%. In the case of `O=S(=O)(Nc1ccc(F)c(Cl)c1)c1ccc(-c2cnc(C3CC3)o2)cc1`, the growth is reported as 19.7%. In the case of `COc1ccc(/C=c2/c(=O)[nH]c3nc4sc(C)c(C)c4c(=O)n23)cc1`, the growth is reported as 93.1%. Compound `Fc1ccc(Cc2ccc(F)cc2)cc1` has a growth of 102%. `CC(C)c1c(C(=O)Nc2ccccc2)c(-c2ccccc2)c(-c2ccc(F)cc2)n1CC[C@@H]1CC=CC(=O)O1` was tested, and the growth was -62.5% (active). With `COc1ccc2nc3cc(Cl)ccc3c(N3CCN(c4ccnc(N5CCN(C)CC5)n4)CC3)c2c1` the growth was -62.4% (active). With `COc1cc(NCCCCN=C(N)NC(N)=NC(C)C)c2ncccc2c1` the growth was 1.56% (active). With `CS(=O)CCCCCN=C=S` (centres undefined) the growth was -2.02% (active). With `O=C(CO[N+](=O)[O-])Nc1ccc(C(=O)/C=C/c2ccc3c(c2)OCO3)cc1` the growth was -5.9% (active). For `O=C(CCN1CCOCC1)Nc1ccc(Cn2nnc3c2C(=O)c2nnn(Cc4ccc(NC(=O)CCN5CCOCC5)cc4)c2C3=O)cc1`, the growth was -15.6% (active). With `O=C1Nc2ccccc2/C1=C/C(=N/c1nnc(-c2ccc(Cl)cc2)s1)c1ccccc1` the growth was -58.5% (active). `Cc1ccc(SCN2CCN(c3cccc(Cl)c3)CC2)cc1` gave a growth of 91.6%. For `COc1ccccc1N1CCN(CCn2c(=O)c3c(c4ccccc4n3C)n(C)c2=O)CC1`, the growth was 98.4%. Work on `CS(=O)(CCCCN=C=S)=NC(=O)c1c(F)c(F)c(F)c(F)c1F` (centres undefined) yielded a growth of 86.4%. `O=C(Cn1cc(CN2C(=O)c3ccccc3S2(=O)=O)nn1)Nc1ccc([N+](=O)[O-])cc1Cl` showed a growth of 103%. In the case of `c1ccc(-c2nc(N3CCOCC3)c3c4c(sc3n2)CCCCC4)nc1`, the growth is reported as 74.3%. `O=[N+]([O-])c1c(F)cccc1Nc1cccc(F)c1` gave a growth of 99.5%. With `CC1(C)CC(=O)C(c2c(-c3ccccc3)[nH]c3[nH]c(=S)[nH]c(=O)c23)=C(O)C1` the growth was 102%. Work on `O=C([C@@H](COCc1ccccc1)N1C(=O)[C@@H](N2C(=O)OC[C@@H]2c2ccccc2)[C@H]1/C=C/c1ccccc1)N1CCC(CCN2CCCCC2)CC1` yielded a growth of 83.1%. `COc1cc(/C=N\NC(=O)CN2CCN(c3cc4c(cc3F)c(=O)c(C(=O)N/N=C/c3ccc(O)c(OC)c3)cn4C3CC3)CC2)ccc1O` was tested, and the growth was 53.6%. In the case of `CC/C=C\C[C@H](O)C/C=C1/C(=O)C=C[C@@H]1C/C=C\CCCC(N)=O`, the growth is reported as -69% (active). Work on `ClC1=C2NC=NC2n2c(nnc2-c2ccc(Cl)cc2)N1` (centres undefined) yielded a growth of 98.5%. `COc1ccc(C(=O)c2sc3nc(-c4ccccc4OC)ccc3c2N)cc1OC` showed a growth of 39.3%. For `CCN1CCN(Cc2ccc(NC(=O)Nc3nc4ccc(Oc5ccnc(C(=O)NC)c5)cc4s3)cc2C(F)(F)F)CC1`, the growth was -66.1% (active). Work on `COc1ccc2nc3cc(Cl)ccc3c(N3CCN(c4nccc(NCc5ccccc5)n4)CC3)c2c1` yielded a growth of 25.8%. Compound `C=C1CCC2C3(C)COC(c4ccc(SC)cc4)OC3CCC2(C)C1C/C=C1/C(=O)OCC1O` (centres undefined) has a growth of 11.2%. Work on `O=c1[nH]c(-c2ccccn2)nc2sc3c(c12)CCCCC3` yielded a growth of 24.7%. `COc1ccc(C/C(C)=C(\c2ccc(Cl)cc2)c2ccc(OCCN3CCCCCC3)cc2)cc1` gave a growth of 56.5%.

These compounds were tested on HCC-2998 colon in the same assay as above. Settings: 10 µM unless noted.
For `CC(C)(C)c1nn(-c2ccccc2)c2c1CC1(CN2Cc2ccc3c(c2)OCO3)C(=O)c2ccccc2C1=O`, the growth was 96.9%. Work on `COc1ccc(-c2cc(-c3ccc(N(C)C)cc3)nc(NC(=O)c3ccncc3)n2)cc1` yielded a growth of 100%. `Nc1nc(-c2ccc(F)cc2)cc(-c2cnn(-c3ccccc3)n2)n1` was tested, and the growth was 111%. For `CC(=O)CC(C)(C)c1ccc(Cl)cc1`, the growth was 98.7%. `Nc1c(C(=O)Nc2ccccc2Cl)sc2nc3c(cc12)CCCCCC3` showed a growth of 33%. With `O=C(Nc1ccc(Nc2cc(Nc3ccccc3)ncn2)cc1)Nc1cc(C(F)(F)F)ccc1F` the growth was 93.7%. `CCOC(=O)C(Cc1cc(I)c(O)c(I)c1)NC(=O)c1ccccc1` (centres undefined) gave a growth of 119%. Work on `CC[C@H](Nc1cc(C)nc(N)n1)c1nc2cccc(NCc3ccc(C(=O)NO)cc3)c2c(=O)n1-c1ccccc1` yielded a growth of 19.9%. `C=C1CCC2C3(C)COC(c4cccc(Cl)c4)OC3CCC2(C)C1/C=C/C1=CCOC1=O` (centres undefined) gave a growth of 39.9%. For `CCN(CC)CC(O)CNc1c2ccc([N+](=O)[O-])cc2nc2cc(OC)c(OC)cc12` (centres undefined), the growth was -68.2% (active). `O=S(=O)(Nc1ccc(F)c(Cl)c1)c1ccc(-c2cnc(C3CC3)o2)cc1` gave a growth of 32%. Compound `COc1ccc(/C=c2/c(=O)[nH]c3nc4sc(C)c(C)c4c(=O)n23)cc1` has a growth of 113%. `Fc1ccc(Cc2ccc(F)cc2)cc1` was tested, and the growth was 114%. With `CC(C)c1c(C(=O)Nc2ccccc2)c(-c2ccccc2)c(-c2ccc(F)cc2)n1CC[C@@H]1CC=CC(=O)O1` the growth was -69.8% (active). With `COc1ccc2nc3cc(Cl)ccc3c(N3CCN(c4ccnc(N5CCN(C)CC5)n4)CC3)c2c1` the growth was 8.43% (active). For `COc1cc(NCCCCN=C(N)NC(N)=NC(C)C)c2ncccc2c1`, the growth was 11.9%. In the case of `CS(=O)CCCCCN=C=S` (centres undefined), the growth is reported as -11.3% (active). Work on `O=C(CO[N+](=O)[O-])Nc1ccc(C(=O)/C=C/c2ccc3c(c2)OCO3)cc1` yielded a growth of 69.2%. In the case of `O=C(CCN1CCOCC1)Nc1ccc(Cn2nnc3c2C(=O)c2nnn(Cc4ccc(NC(=O)CCN5CCOCC5)cc4)c2C3=O)cc1`, the growth is reported as -7.48% (active). `O=C1Nc2ccccc2/C1=C/C(=N/c1nnc(-c2ccc(Cl)cc2)s1)c1ccccc1` was tested, and the growth was 99.8%. For `Cc1ccc(SCN2CCN(c3cccc(Cl)c3)CC2)cc1`, the growth was 100%. `COc1ccccc1N1CCN(CCn2c(=O)c3c(c4ccccc4n3C)n(C)c2=O)CC1` showed a growth of 104%. `CS(=O)(CCCCN=C=S)=NC(=O)c1c(F)c(F)c(F)c(F)c1F` (centres undefined) showed a growth of 94%. Work on `O=C(Cn1cc(CN2C(=O)c3ccccc3S2(=O)=O)nn1)Nc1ccc([N+](=O)[O-])cc1Cl` yielded a growth of 98.4%. `c1ccc(-c2nc(N3CCOCC3)c3c4c(sc3n2)CCCCC4)nc1` gave a growth of 83%. `O=[N+]([O-])c1c(F)cccc1Nc1cccc(F)c1` was tested, and the growth was 102%. `CC1(C)CC(=O)C(c2c(-c3ccccc3)[nH]c3[nH]c(=S)[nH]c(=O)c23)=C(O)C1` showed a growth of 108%. Work on `O=C([C@@H](COCc1ccccc1)N1C(=O)[C@@H](N2C(=O)OC[C@@H]2c2ccccc2)[C@H]1/C=C/c1ccccc1)N1CCC(CCN2CCCCC2)CC1` yielded a growth of 84%. With `COc1cc(/C=N\NC(=O)CN2CCN(c3cc4c(cc3F)c(=O)c(C(=O)N/N=C/c3ccc(O)c(OC)c3)cn4C3CC3)CC2)ccc1O` the growth was 7.72% (active). For `CC/C=C\C[C@H](O)C/C=C1/C(=O)C=C[C@@H]1C/C=C\CCCC(N)=O`, the growth was -73.6% (active). For `ClC1=C2NC=NC2n2c(nnc2-c2ccc(Cl)cc2)N1` (centres undefined), the growth was 102%. For `CCN1CCN(Cc2ccc(NC(=O)Nc3nc4ccc(Oc5ccnc(C(=O)NC)c5)cc4s3)cc2C(F)(F)F)CC1`, the growth was -33.6% (active). In the case of `COc1ccc2nc3cc(Cl)ccc3c(N3CCN(c4nccc(NCc5ccccc5)n4)CC3)c2c1`, the growth is reported as 84.3%. `C=C1CCC2C3(C)COC(c4ccc(SC)cc4)OC3CCC2(C)C1C/C=C1/C(=O)OCC1O` (centres undefined) showed a growth of 90.5%. `O=c1[nH]c(-c2ccccn2)nc2sc3c(c12)CCCCC3` showed a growth of 68.7%. `COc1ccc(C/C(C)=C(\c2ccc(Cl)cc2)c2ccc(OCCN3CCCCCC3)cc2)cc1` was tested, and the growth was 83.1%.
